About 2,000 (36%) of roughly 5,500 compounds were called active. Not shown: some 18% with an inconclusive outcome. Rule as the data show it: active = normalized growth mostly below about 0.91 (no sharp cut-off); inconclusive = no clear call, values can overlap the other calls; inactive = mostly above about 0.92. The list shows a part of the results.
Test: chemical genetic growth profiling, strain panel (AID 1159580);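 also: tested at 20 µM; growth read once vehicle control cultures reached saturation at 30 °C; 1 = growth at the plate median or of vehicle wells; lower values mean less growth of the strain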
Conditions: growth OD
[1] = S. cerevisiae deletion strains, locus YAL013W, strain DEP1, hits give low values
[2] = S. cerevisiae deletion strains, locus YBR229C, strain ROT2, hits give low values
[3] = S. cerevisiae deletion strains, locus YCL061C, strain MRC1, hits give low values
[4] = S. cerevisiae deletion strains, locus YDL101C, strain DUN1, hits give low values
[5] = S. cerevisiae deletion strains, locus YDL134C, strain PPH21, hits give low values
[6] = S. cerevisiae deletion strains, locus YDR150W, strain NUM1, hits give low values
[7] = S. cerevisiae deletion strains, locus YEL061C, strain CIN8, hits give low values
[8] = S. cerevisiae deletion strains, locus YGR078C, strain PAC10, hits give low values
[9] = S. cerevisiae deletion strains, locus YHR030C, strain SLT2, hits give low values
[10] = S. cerevisiae deletion strains, locus YHR087W, strain rtc3, hits give low values
[11] = S. cerevisiae deletion strains, locus YJL187C, strain SWE1, hits give low values
[12] = S. cerevisiae deletion strains, locus YJR043C, strain POL32, hits give low values
[13] = S. cerevisiae deletion strains, locus YJR075W, strain HOC1, hits give low values
[14] = S. cerevisiae deletion strains, locus YKL190W, strain CNB1, hits give low values
[15] = S. cerevisiae deletion strains, locus YLR039C, strain RIC1, hits give low values
[16] = S. cerevisiae deletion strains, locus YLR058C, strain SHM2 (second series), hits give low values
[17] = S. cerevisiae deletion strains, locus YLR085C, strain ARP6, hits give low values
[18] = S. cerevisiae deletion strains, locus YLR262C, strain YPT6, hits give low values
[19] = S. cerevisiae deletion strains, locus YML094W, strain GIM5, hits give low values
[20] = S. cerevisiae deletion strains, locus YMR219W, strain ESC1, hits give low values
[21] = S. cerevisiae deletion strains, locus YMR263W, strain SAP30, hits give low values
[22] = S. cerevisiae deletion strains, locus YNL153C, strain GIM3, hits give low values
[23] = S. cerevisiae deletion strains, locus YNL298W, strain CLA4 (second series), hits give low values
[24] = S. cerevisiae deletion strains, locus YNL322C, strain KRE1, hits give low values
[25] = S. cerevisiae deletion strains, locus YNR030W, strain Alg12, hits give low values
[26] = S. cerevisiae deletion strains, locus YOL006C, strain TOP1, hits give low values
[27] = S. cerevisiae deletion strains, locus YPL055C, strain LGE1, hits give low values
[28] = S. cerevisiae deletion strains, locus YPL241C, strain CIN2, hits give low values
[29] = S. cerevisiae deletion strains, locus YPR135W, strain CTF4, hits give low values
[30] = S. cerevisiae deletion strains, locus YMR307W, strain GAS1, hits give low values
[31] = S. cerevisiae deletion strains, locus YNL128W, strain TEP1, hits give low values

Measured: normalized growth

N#Cc1cnn(-c2ccccc2)c1-n1cccc1
active: [9] 0.626
inactive: [1] 0.976 | [2] 0.988 | [3] 0.959 | [4] 1.01 | [5] 0.999 | [6] 0.873 | [7] 1.02 | [8] 0.974 | [10] 1.02 | [11] 0.976 | [12] 0.978 | [13] 0.988 | [14] 0.985 | [15] 0.859 | [16] 0.974 | [17] 0.933 | [18] 0.883 | [19] 0.984 | [20] 0.981 | [21] 0.964 | [22] 0.994 | [23] 0.967 | [24] 0.989 | [25] 0.956 | [26] 0.938 | [27] 0.969 | [28] 0.953 | [29] 0.82

O=C(O)c1cnn(-c2ccccc2)c1C(F)(F)F
inactive: [1] 1.01 | [2] 0.988 | [3] 0.995 | [4] 0.998 | [6] 1.02 | [7] 0.996 | [8] 0.99 | [9] 1.01 | [10] 0.98 | [11] 0.993 | [12] 0.992 | [13] 1.02 | [15] 1.03 | [16] 1.01 | [17] 1.05 | [18] 0.955 | [19] 1.02 | [20] 1 | [21] 0.989 | [30] 0.979 | [31] 1.01 | [22] 0.984 | [23] 1.01 | [24] 0.999 | [25] 1.01 | [26] 1.04 | [27] 1.04 | [28] 1.01 | [29] 1

CC1(O)/C=C/C=C(\CO)C2CC(C)(C)C2(O)CC1 (centres undefined)
inactive: [1] 1.02 | S. cerevisiae deletion strains, locus YBR021W, strain FUR4, hits give low values 1.02 | [2] 1.01 | S. cerevisiae deletion strains, locus YCL029C, strain bik1, hits give low values 1 | S. cerevisiae deletion strains, locus YDL035C, strain GPR1, hits give low values 1.01 | S. cerevisiae deletion strains, locus YDL074C, strain BRE1, hits give low values 1.03 | [4] 1.02 | [5] 1.02 | S. cerevisiae deletion strains, locus YDL185W, strain tfp1, hits give low values 1 | S. cerevisiae deletion strains, locus YDL192W, strain arf1, hits give low values 1 | S. cerevisiae deletion strains, locus YDR101C, strain arx1, hits give low values 0.976 | [6] 1.02 | S. cerevisiae deletion strains, locus YDR162C, strain NBP2, hits give low values 1.04 | S. cerevisiae deletion strains, locus YDR318W, strain mcm21, hits give low values 0.993 | S. cerevisiae deletion strains, locus YDR388W, hits give low values 0.998 | S. cerevisiae deletion strains, locus YDR502C, strain sam2, hits give low values 1.01 | [7] 1.01 | S. cerevisiae deletion strains, locus YER110C, hits give low values 0.998 | S. cerevisiae deletion strains, locus YER155C, strain BEM2, hits give low values 1 | S. cerevisiae deletion strains, locus YER167W, strain BCK2, hits give low values 1.02 | S. cerevisiae deletion strains, locus YGL078C, strain dbp3, hits give low values 1 | S. cerevisiae deletion strains, locus YGL086W, strain mad1, hits give low values 1 | S. cerevisiae deletion strains, locus YGL248W, strain PDE1, hits give low values 1.01 | [8] 1.02 | S. cerevisiae deletion strains, locus YGR135W, strain pre9, hits give low values 0.999 | S. cerevisiae deletion strains, locus YGR229C, strain SMI1, hits give low values 1.02 | S. cerevisiae deletion strains, locus YGR252W, strain gcn5, hits give low values 0.956 | [9] 1 | S. cerevisiae deletion strains, locus YHR079C, strain IRE1 (second series), hits give low values 1 | S. cerevisiae deletion strains, locus YHR094C, strain hxt1, hits give low values 1.01 | S. cerevisiae deletion strains, locus YHR129C, strain ARP1, hits give low values 1.01 | S. cerevisiae deletion strains, locus YHR200W, strain rpn10, hits give low values 1 | S. cerevisiae deletion strains, locus YIL066C, strain RNR3, hits give low values 1.01 | S. cerevisiae deletion strains, locus YIL073C, strain SPO22, hits give low values 1.02 | S. cerevisiae deletion strains, locus YIL125W, strain kgd1, hits give low values 0.998 | S. cerevisiae deletion strains, locus YIR030C, strain dcg1, hits give low values 1.01 | S. cerevisiae deletion strains, locus YJL095W, strain BCK1, hits give low values 1 | S. cerevisiae deletion strains, locus YJL134W, strain LCB3, hits give low values 1.01 | S. cerevisiae deletion strains, locus YJL168C, strain set2, hits give low values 1 | S. cerevisiae deletion strains, locus YJL187C, strain SWE1 (second series), hits give low values 1.02 | [12] 0.995 | [13] 1.01 | S. cerevisiae deletion strains, locus YKL009W, strain mrt4, hits give low values 0.991 | S. cerevisiae deletion strains, locus YKL068W, hits give low values 1.01 | S. cerevisiae deletion strains, locus YKL085W, strain MDH1 (second series), hits give low values 1.02 | S. cerevisiae deletion strains, locus YKL085W, strain MDH1, hits give low values 1.02 | [14] 1.01 | S. cerevisiae deletion strains, locus YKR001C, strain vps1, hits give low values 1 | [15] 0.977 | S. cerevisiae deletion strains, locus YLR058C, strain SHM2, hits give low values 1.01 | S. cerevisiae deletion strains, locus YLR102C, strain apc9, hits give low values 1 | [18] 1.05 | S. cerevisiae deletion strains, locus YLR268W, strain sec22, hits give low values 0.986 | S. cerevisiae deletion strains, locus YLR330W, strain CHS5, hits give low values 1.01 | S. cerevisiae deletion strains, locus YLR342W, strain FKS1 (second series), hits give low values 1.02 | S. cerevisiae deletion strains, locus YLR371W, strain rom2, hits give low values 1 | S. cerevisiae deletion strains, locus YLR418C, strain cdc73, hits give low values 0.989 | S. cerevisiae deletion strains, locus YML016C, strain PPZ1, hits give low values 1.01 | S. cerevisiae deletion strains, locus YML032C, strain rad52, hits give low values 0.979 | S. cerevisiae deletion strains, locus YML124C, strain tub3, hits give low values 1 | S. cerevisiae deletion strains, locus YMR078C, strain ctf18, hits give low values 1.01 | S. cerevisiae deletion strains, locus YMR223W, strain ubp8, hits give low values 0.994 | [21] 1.02 | [30] 1.02 | S. cerevisiae deletion strains, locus YNL067W, strain RPL9B, hits give low values 1.01 | [31] 1.03 | [22] 1.02 | S. cerevisiae deletion strains, locus YNL233W, strain BNI4, hits give low values 1.02 | S. cerevisiae deletion strains, locus YNL250W, strain rad50, hits give low values 1.02 | S. cerevisiae deletion strains, locus YNL271C, strain bni1, hits give low values 0.995 | S. cerevisiae deletion strains, locus YNL298W, strain CLA4, hits give low values 0.993 | S. cerevisiae deletion strains, locus YNL307C, strain MCK1, hits give low values 0.997 | [24] 1.02 | S. cerevisiae deletion strains, locus YNR052C, strain pop2, hits give low values 0.998 | [26] 1.06 | S. cerevisiae deletion strains, locus YOL012C, strain htz1 0.828 | S. cerevisiae deletion strains, locus YOL147C, strain pex11, hits give low values 1.01 | S. cerevisiae deletion strains, locus YOR061W, strain CKA2, hits give low values 1.02 | S. cerevisiae deletion strains, locus YOR069W, strain VPS5, hits give low values 1.01 | S. cerevisiae deletion strains, locus YOR136W, strain idh2, hits give low values 0.997 | S. cerevisiae deletion strains, locus YOR144C, strain elg1, hits give low values 0.999 | S. cerevisiae deletion strains, locus YOR184W, strain ser1, hits give low values 0.994 | S. cerevisiae deletion strains, locus YOR316C, strain cot1, hits give low values 1 | [27] 1.05 | [28] 1.02 | S. cerevisiae deletion strains, locus YPR119W, strain clb2, hits give low values 0.992 | S. cerevisiae deletion strains, locus YPR141C, strain kar3, hits give low values 1 | S. cerevisiae deletion strains, locus YPR163C, strain tif3, hits give low values 1 | S. cerevisiae deletion strains, locus YPR167C, strain met16, hits give low values 1.01 | S. cerevisiae deletion strains, strain wtn01, hits give low values 0.995 | S. cerevisiae strains, strain wild type, hits give low values 1.01
